Measured values as given in PubChem BioAssay AID1508622 (National Center for Advancing Translational Sciences (NCATS), 2021).
Active and inactive are the calls of the source. Calls follow the shape of the dose curve; as a rule, active = well fitted activation curve with a large enough effect; inconclusive = small, poorly fitted or top-dose-only effect; inactive = no such curve, though single readings can be large or run the other way.

Assay: Confirmatory qHTS for Identification of Small Molecule Activators of Huntingtin-Antisense Promoter Activity
Conditions: HEK293 HTT-AS promoter firefly luciferase reporter, 24 h; series mostly up to 57.5 µM; activity change, positive = activation: at the top concentration
Procedure, shortened: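 Activity normalized between vehicle control (0%) and zero RLU (-100%) from firefly luminescence (Dual-Glo). Compounds, up to 57.5 uM final, incubated 24 h at 37C on HEK293 reporter cells plated 24 h earlier.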
Potency is read from the fitted curve at half-maximal effect.

Activity change, positive = activation, inactive:
O=C(Nc1ccc2c(c1)CCCN2C(=O)c1cccs1)c1cccc(C(F)(F)F)c1 -28.8%
CCc1ccc(NC(=O)c2ccc(F)c(S(=O)(=O)N3CCC4(CC3)OCCO4)c2)cc1 -82.6%
CCOc1ccc(/C=C/c2nc(C#N)c(NCc3ccccc3)o2)cc1 -14.7%
CCc1c(C)nc2nncn2c1Nc1ccc(C(C)C)cc1 -35%
CCCCOc1ccc(C(=O)Nc2ccc3c(c2)CCCN3S(=O)(=O)c2ccc(C)cc2)cc1 -62.3%
O=C(c1ccc(CS(=O)c2ccccc2Cl)o1)N1CCN(c2cccc(C(F)(F)F)c2)CC1 (configuration not stated) -54%
FC(F)(F)c1cccc(Nc2c3c(nc4ccc(Cl)cc24)CCC3)c1 -57.1%
Cc1ccc(CN2CCC(CNC(=O)c3cnn(-c4ccccc4Cl)c3C3CCN(C(=O)OC(C)(C)C)CC3)CC2)cc1 -30.1%
CCCN(C(=O)CCc1nc(-c2ccc(C)cc2)no1)c1ccc(OCC)cc1 -22%
COc1ccc(NC(=O)C(=O)c2cc(C)n(-c3ccc(C)cc3)c2C)cc1Cl -74.2%
CCOCCCNC(=O)Nc1cc(C(=O)NCc2ccc(C(C)C)cc2)ccc1N1CCCC1 -55%
Cc1cccc(NC(=O)Cn2c(=O)oc3cc(S(=O)(=O)N4CCCCCC4)ccc32)c1 -34%
CCn1cc(C(=O)N2CCN(c3ccc(C)cc3)C(C)C2)c(=O)c2cc(S(=O)(=O)N3CCCC3)ccc21 (configuration not stated) 1.12%
COc1ccc(N2CCN(C(CNC(=O)C(=O)NCc3ccc(C)cc3)c3cccnc3)CC2)cc1 (configuration not stated) -43.7%
COc1ccccc1N1CCN(C(CNC(=O)C(=O)NCCc2ccccc2)c2cccnc2)CC1 (configuration not stated) -46.1%
CCOC(=O)C1CCC(CN(Cc2ccccc2)S(=O)(=O)c2ccc(Cl)cc2)CC1 (configuration not stated) -34%
COc1ccc(CC(=O)Nc2ccc(-c3nc4ccccc4s3)cc2Cl)cc1OC -32.9%
COc1ccc(C(=O)Oc2c(Sc3ccccc3)c(C)nn2-c2ccccc2)c(OC)c1 -31.5%
CC(=O)N1CCCc2cc(S(=O)(=O)N3CCN(c4ccc(F)cc4)CC3)ccc21 -29.3%
Cc1ccccc1C(=O)Nc1sc2c(c1C(=O)O)CCC(C(C)(C)C)C2 (configuration not stated) -32.5%
Cc1cc(NC(=O)c2cc(Cl)ccc2Cl)ccc1-c1cc2ccccc2oc1=O -43.5%

Potency, active:
CC(C)[C@H](C(=O)Nc1ccc(C(=O)NO)cc1)c1ccccc1 1.9 µM
